Compound activity as filed in PubChem BioAssay.
An excerpt weighted towards active compounds, which were near 7.5% of everything screened.
KinaseGlo FLuc: counter-screen: inhibitors of Kinase-Glo firefly luciferase | Q27757 | Kinase-Glo luciferase, ATP luminescence, 8 min | Potency, µM (titrated, usually from 38.3 µM), for inactives: top-dose activity change, negative = inhibition, most hits filed as inhibitors | 200,000 tested, 0.28% active; note: % is set by controls: 0 for no effect and ±100 for the full control effect; nearly all actives have a fitted effect of over 60% in size
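Substrate mix (final 50 mM imidazole pH 7.2, 50 mM KCl, 7 mM MgCl2, 10 uM ATP, 0.01% Tween 20, 0.05% BSA) plus pin-tool compound, then Kinase-Glo detection mix; 8 min ambient, luminescence read.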
NPC1 promoter act: activators of NPC1 promoter; 320,000 tested, 2.4% active; Huh7 NPC1 promoter luciferase reporter, 24 h; Potency, µM (highest dose often 9.22 µM), without a hit: at the highest dose activation, hits mostly activators; AID 485313; note: % of control where 0% means no effect; nearly all actives have a fitted effect of over 60% in size
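In 1536-well qHTS, Huh7 cells harboring an NPC1 promoter–luciferase construct received compound for 24 h; activation was quantified by luminescence following luciferase reagent addition.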
ELG1 genotoxic: inducers of genotoxicity in HEK293T ELG1-luciferase cells | 330,000 tested, 1.3% active | HEK293T ELG1-luciferase reporter, luminescence, 16 h | Potency, µM (titrated, usually from 46 µM), for inactives: at the highest dose activity change, positive = activation, actives largely listed as activators; note: % of control where 0% means no effect; nearly all actives have a fitted effect of over 60% in size
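After overnight (16 hr) compound treatment at 37 °C, ELG1-luciferase HEK293T cells were lysed with ONE-Glo; luminescence quantified 30 min later at room temperature.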
FLuc modulator: inhibits or activates purified firefly luciferase, miR-21 counter-screen | P08659 | purified FLuc, Km substrates, luminescence inhibition | Potency, µM (series often up to 57.5 µM), inactives show at the top dose activity change, negative = inhibition, most hits filed as inhibitors | 360,000 tested, 6.9% active | AID 588342;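 note: plate controls were vehicle for no effect and reference inhibitor for full effect; nearly all actives have a fitted effect of over 55% in size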
Target sequence (P08659 whole entry, looked up): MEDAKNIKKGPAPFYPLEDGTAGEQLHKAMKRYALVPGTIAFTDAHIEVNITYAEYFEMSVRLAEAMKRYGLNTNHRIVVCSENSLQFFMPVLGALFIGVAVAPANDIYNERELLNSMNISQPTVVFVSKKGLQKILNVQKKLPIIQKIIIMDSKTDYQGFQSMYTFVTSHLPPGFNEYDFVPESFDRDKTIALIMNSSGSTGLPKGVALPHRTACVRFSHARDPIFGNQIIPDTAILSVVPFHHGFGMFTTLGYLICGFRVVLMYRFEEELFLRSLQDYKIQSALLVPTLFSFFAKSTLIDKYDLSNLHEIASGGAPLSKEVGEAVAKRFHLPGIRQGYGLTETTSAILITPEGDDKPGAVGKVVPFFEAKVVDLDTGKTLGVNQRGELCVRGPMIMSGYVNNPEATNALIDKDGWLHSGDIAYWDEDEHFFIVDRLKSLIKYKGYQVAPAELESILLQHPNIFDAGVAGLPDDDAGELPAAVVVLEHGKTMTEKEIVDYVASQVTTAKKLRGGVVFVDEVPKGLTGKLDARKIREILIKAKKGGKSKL
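Purified P. pyralis luciferase, 10 nM final, with Km-level 10 uM D-luciferin and 10 uM ATP in 50 mM Tris acetate pH 7.5, 10 mM Mg acetate, 0.01% Tween-20, 0.05% BSA; 6-point qHTS titration about 60 µM downward; luminescence read.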
SMN2 splice up: SMN2 splice variant enhancement | HEK293 SMN2-luciferase splicing reporter, luminescence, 30-36 h | Potency, µM (top dose mostly 46.1 µM), inactives show at the top dose activity change, positive = activation, actives largely listed as activators | 210,000 tested, 2.8% active | AID 1458; note: % of control where 0% means no effect; nearly all actives have a fitted effect of over 55% in size
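qHTS luciferase splicing reporter: luminescence rises when SMN2 exon 7 is included in transfected HEK293 cells. Compound exposure lasted 30-36 h at 37C, with 4.5 mM final sodium butyrate as control, followed by a ONE-Glo read.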
Rab9 prom act: activators of Rab9 promoter | AID 485297 | Huh7 Rab9 promoter-luciferase reporter, luminescence, 24 h | 320,000 tested, 2.8% active | Potency, µM (titrated, usually from 9.22 µM), inactives show at the highest dose activation, negative = inhibition, hits mostly activators; note: % of control where 0% means no effect; nearly all actives have a fitted effect of over 60% in size
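Luminescence read-out: Huh7 cells stably expressing Rab9-luciferase, treated 24 h with compound at 37 °C, then lysed with luciferase reagent for 10 min at ambient before reading.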
Starred values were filed as active, the others as inactive; ? = inconclusive; nt = not tested or not shown; [ ] = dose if it differs, or a comment. Calls come from the whole dose curve; as a rule, active = well fitted curve in the direction sought with a large enough effect; inconclusive = small, poorly fitted or top-dose-only effect, or another doubt; inactive = no such curve, though single readings can be large; an effect the other way counts as inactive or inconclusive. Potency is the fitted concentration of half-maximal effect.

SMILES	KinaseGlo FLuc	NPC1 promoter act	ELG1 genotoxic	FLuc modulator	SMN2 splice up	Rab9 prom act
CN(C)S(=O)(=O)Oc1ccc(C(=O)Nc2cccc(Cl)c2)cc1	-1%	?	?	12µM*	13µM*	?
Nc1c(-c2ccccn2)cnn1-c1nc(-c2ccc(F)cc2)cs1	-3%	24%	9%	9.5µM*	-2%	7%
Cc1cc(C)cc(NC(=O)Nc2ccc(NC(=O)c3ccccc3O)cc2)c1	nt	4%	6%	-4%	nt	-4%
COc1ccc(C(=O)CN2C(=O)c3ccccc3S2(=O)=O)cc1	nt	-32%	-9%	13µM*	nt	?
COc1ccc(C(=O)c2cnc(/N=C/N(C)C)s2)cc1	4%	13%	11%	?	?	26%
Cc1sc2ncn(CC(=O)Nc3cccc(C(F)(F)F)c3)c(=O)c2c1S(=O)(=O)N1CCN(C)CC1	nt	nt	nt	0%	15%	nt
CCOC(=O)c1ccc(-c2ccc(/C=N/NC(=O)c3cncc(Br)c3)o2)cc1	nt	1.3µM*	?	2%	nt	0.71µM*
CCOc1ccc(-n2c(C)nc3cc(C(=O)NC4CCCC4)ccc32)cc1	nt	nt	nt	-12%	nt	nt
c1ccc2c(CSc3nnc(-c4ccncc4)o3)cccc2c1	-4%	-5%	-1%	-12%	-28%	-1%
CN(C)CCCNC(=O)c1ccc(/C=N/O)nc1	-4%	2.5µM*	?	11µM*	nt	2.8µM*
O=C(Nc1cccc(Br)c1)c1ccc2nc(N3C(=O)CCC3=O)sc2c1	-2%	15%	-1%	17µM*	-15%	18%
Cc1ccc(/C=N/NC(=O)C(O)c2ccccc2)o1 (configuration not stated)	nt	-1%	1%	-1%	nt	0%
Sc1oc(-c2ccccc2)cc1C=Nc1ccccc1	-3%	0%	12µM*	2.1µM*	-21%	6%
O=[N+]([O-])c1ccccc1/C=N/Nc1nccnc1Cl	?	?	?	27µM*	22%	3.5µM*
O=C(Nc1nc2ccc(Cl)cc2s1)c1ccc(S(=O)(=O)N2CCCC2)cc1	nt	nt	nt	1%	nt	nt
Cc1cc(C)cc(NC(=O)C2CCN(c3nc4ccccc4nc3C(F)(F)F)CC2)c1	nt	nt	nt	-1%	nt	nt
CCCSc1ncc(Cl)c(C(=O)Nc2sc(C(C)=O)c(C)c2C(=O)OCC)n1	nt	nt	nt	0%	10%	nt
Cc1cc(C(F)(F)F)c2c(N)c(C(=O)Nc3cc(C)on3)sc2n1	-5%	?	?	?	-43%	3.5µM*
COc1ccc(C2=CC(c3sccc3C)n3nnnc3N2)cc1 (configuration not stated)	1%	2.8µM*	?	-10%	20%	2.8µM*
COc1ccc(OC)c(NCc2cccn2-c2nnc(N3CCCCC3)s2)c1	nt	nt	nt	-20%	nt	nt
Cc1cc2n(n1)CCCN2C(=O)Nc1ccc(C)c(Cl)c1	nt	nt	nt	-3%	7%	nt
CC(C)c1ccc(C(=O)CC2(O)C(=O)N(CCc3ccccc3)c3ccc(Cl)cc32)cc1 (configuration not stated)	nt	nt	nt	-10%	-11%	nt
CN(CC(=O)Nc1ccc(F)c(F)c1F)C(=O)c1ccc(=O)[nH]c1	nt	0.89µM*	4.6µM*	4.3µM*	nt	1.1µM*
CC(N=Cc1c(O)c2ccccc2oc1=O)C(=O)O (configuration not stated)	-5%	-5%	-4%	-14%	-8%	-8%
Cn1cc([N+](=O)[O-])c(C(=O)Nc2ccc(-c3nc4ccccc4[nH]3)cc2)n1	-2%	?	?	2.7µM*	8.9µM*	?
SMILES	KinaseGlo FLuc	NPC1 promoter act	ELG1 genotoxic	FLuc modulator	SMN2 splice up	Rab9 prom act
COc1ccc2nc(-c3ccco3)c(-c3ccco3)nc2c1	-8%	18%	?	2.7µM*	5%	?
CCCCOC(=O)Nc1ccc(S(=O)(=O)Nn2cnnc2)cc1	1%	-2%	0%	-8%	4%	-3%
CN(C)S(=O)(=O)c1ccc(C(=O)NCCSc2ccc(Br)cc2)cc1	-2%	2%	-4%	0%	-27%	-9%
COc1ccc(NC(C#N)c2ccc(OC)cc2)cc1 (configuration not stated)	-1%	-1%	?	3µM*	-4%	0%
COc1ccc(NC(=O)C(=O)NCCc2sc(-c3ccc(Cl)cc3)nc2C)cc1	nt	nt	nt	-1%	nt	nt
CCCNC(=O)OCCC12CC3CC(CC(C3)C1)C2	-2%	16%	?	12µM*	7%	17%
CCC(Sc1nnc(C)n2c1cc1occc12)C(=O)Nc1ccccc1F (configuration not stated)	nt	nt	nt	-15%	nt	nt
CCc1ccc2c(Cl)c(C(=O)N/N=C/c3c[nH]c4ccccc34)sc2c1	-3%	3%	-1%	19µM*	-13%	4%
COC(=O)Cc1[nH]n(-c2nc3ccccc3s2)c(=O)c1C(C)=Nc1ccc(Cl)cc1	nt	-44%	2%	12µM*	nt	-58%
Cc1cc(C(=O)N2CC(C)CC(C)C2)c(C)o1 (configuration not stated)	nt	-3%	0%	2%	nt	-3%
CCOc1cc(/C=C2\C(=O)ON=C2c2ccccc2)cc(Br)c1O	nt	-12%	?	9.5µM*	nt	-7%
COc1ccc(C(=O)N2CCN(C(=O)COc3ccc(C)cc3)CC2)cc1OC	nt	nt	nt	15µM*	-13%	nt
COc1ccc(-c2ccc(-c3nnn(CC(C)=O)n3)cc2)cc1	-1%	2.5µM*	7%	?	?	1.6µM*
CC(C)NC(=O)c1cc2c(Cl)nc3ccccc3c2s1	nt	nt	nt	-17%	-16%	nt
O=c1oc2ccccc2c(O)c1C=Nc1cccnc1	-7%	-7%	-8%	9.5µM*	-2%	-12%
CCc1ccc(NC(=O)CSc2ccnc(=O)[nH]2)cc1	nt	nt	nt	-4%	nt	nt
Cc1cc(OC(C)C(=O)N2CCN(CCc3ccccn3)CC2)ccc1Cl (configuration not stated)	nt	nt	nt	4%	nt	nt
COc1ccc2cc(C(=O)N3CCc4ccccc43)[nH]c2c1	nt	?	?	0.95µM*	nt	4µM*
Cc1ccc(CSc2nnc(-c3ccc4c(c3)OCO4)o2)cc1	-6%	3%	8%	?	13%	-6%
COc1ccc(-c2cc(C(=O)Nc3ccc(S(=O)(=O)Nc4ncccn4)cc3)c3ccccc3n2)cc1	nt	4%	15%	4.8µM*	nt	3%
CC1(C)C(OC(=O)CCC(=O)O)CC[C@]2(C)C1CC[C@@]1(C)C2C(=O)C=C2[C@@H]3C[C@@](C)(C(=O)O)CC[C@]3(C)CCC21C (some centres not stated)	-1%	nt	nt	nt	8%	nt
Nc1ccc(C(=O)Nc2nc3ccccc3s2)cc1	-6%	0.63µM*	0.52µM*	0.38µM*	1.6µM*	0.4µM*
CCCCN(C)C(=O)c1ccc2c(c1)N(Cc1cccc(Cl)c1)C(=O)c1ccccc1S2=O (configuration not stated)	nt	nt	nt	4%	nt	nt
O=C(O)/C=C/c1ccc(OCc2cccc(F)c2)cc1	4%	1%	26%	17µM*	nt	-2%
